# Over roughly 1,700 compounds, “T3 sensor activation Q score (MG/GFP ratio z-score vs DMSO controls)” has its median near 0.25; the highest 2% begin near 1.9. The full list was thinned out, with the highest values kept by preference.
# Test system: ppGalNAc-T3 sensor
# Test: T3 sensor activation Q score (MG/GFP ratio z-score vs DMSO controls) (SD units); higher = more sensor activation (inhibition of ppGalNAc-T3 glycosylation)
# Details: HEK293 sensor cells; 10 µM; 6 h
# Procedure: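 Cells were treated with compound at 10 uM for 6 h, then MG/GFP ratio was read by flow cytometry (10,000 cells per well, duplicate wells). Q = (R - R_neg)/SD_neg relative to DMSO vehicle controls; the signal rises when the glycosyltransferase is inhibited.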
row,SMILES,T3 sensor activation Q score
1,CC1(C)CC(=O)CC(C)(C)N1O,-1.9
2,O=C1N(c2nncs2)CCN1[N+](=O)[O-],2.65
3,FCCN(CCF)c1cccc(Cl)c1,1.9
4,O=c1cccc2n1C[C@H]1C[C@@H]2CN2CCCC[C@@H]12,0.2
5,CN1C2c3ccccc3C3C4c5ccccc5C(C31)C(C2[N+](=O)[O-])N4C (stereo not given),1.1
6,C[C@H]1CC[C@@]2(C)[C@@H](CC[C@@H]3[C@@H]2CC[C@]2(C)[C@@H](O)CC[C@@H]32)C1,3
7,CC12CCC3C(CCC4Cc5[nH]c6ccccc6c5CC43C)C1CCC2O (stereo not given),0.6
8,CCC1CCC(C)N(N=O)C1 (stereo not given),1.05
9,CC(CC(C#N)(c1ccccc1)c1ccccc1)N1CCCCC1 (stereo not given),0.05
10,c1ccc2c(c1)Sc1ccccc1N2CC1CN2CCC1CC2 (stereo not given),-0.15
11,CCOC(=O)c1ccc2[nH]c(-c3ccc(S(=O)(=O)F)cc3)cc(=O)c2c1,0.95
12,O=C(NC(=O)c1c(F)cccc1F)Nc1cc(Cl)c(F)c(Cl)c1F,-0.65
13,CC12CCC3C(CC=C4CC(O)CCC43C)C1C/C(=C\N1CCCC1)C2=O (stereo not given),1.9
14,COc1ccc2c(c1)NP(=S)(Oc1ccccc1)N2 (stereo not given),-0.15
15,O=C(OC1CCCCC1)c1ccccc1C(=O)OC1CCCCC1,0.2
16,C=CCNC(=S)Nc1ccc(OC(=O)Nc2ccc(Cl)c(Cl)c2)cc1,0.4
17,c1ccc2nc(OCCN3CC3)ccc2c1,1
18,C1CC2NCCC3NCCC(N1)N32 (stereo not given),-0.95
19,Oc1cccc2nc3ccccc3nc12,-0.35
20,CC(=O)Nc1cc([As](=O)(O)O)ccc1O,1.4
21,Nc1nc(N)c2cnnn2n1,0.5
22,NC(=S)c1cn([C@@H]2O[C@H](CO)[C@@H](O)[C@H]2O)c2ncnc(N)c12,4.95
23,Cn1cc(C=O)c2nccnc21,-1.5
24,CN1C(=O)CC[C@@]2(C)C1=CC[C@@H]1[C@@H]2CC[C@@]2(C)[C@H]1CC[C@]2(C)O,0.4
25,CC[C@@]1(O)C(=O)OCc2c1cc1n(c2=O)Cc2cc3ccccc3nc2-1,-1.75
